Records with an inconclusive call do not appear. Where a call stands in place of a potency, no number is given. Values without a mark were called inactive. Calls of active or inactive are those of the source. Calls follow the shape of the dose curve; as a rule, active = well fitted cell-killing curve with a large enough effect in the repeat runs; inconclusive = weak or mixed curves, or effect the other way; inactive = no such curve, though single readings can be large or run the other way.
assay: qHTS assay to identify small molecule antagonists of the thyroid receptor (TR) signaling pathway - cell viability counter screen (AID 743064); conditions: GH3.TRE-Luc viability, CellTiter-Fluor, 24 h; series mostly up to 70.3 µM; also: nearly all actives have a fitted effect of over 50% in size
Description: National Center for Advancing Translational Sciences [NCATS]
NIH Chemical Genomics Center [NCGC]
U.S. Environmental Protection Agency [EPA]
National Institutes of Environmental Health Sciences [NIEHS]
National Toxicology Program [NTP]
U.S. Food and Drug Administration [FDA]
Thyroid receptor (TR), a nuclear hormone receptor, plays an important role in development, proliferation, differentiation, metabolism, brain function, and cardiovascular system. […] To profile the Tox21 10K compound library in TR signaling, a cell-based GH3-TRE-Luc assay (GH3.TRE-Luc cell line, developed by the laboratory of Dr. Albertinka J. Murk, Wageningen University) was used to measure the inhibition of TR. GH3 (rat pituitary tumor) cells stably expressing a TR activity sensor consisting of two TR response elements and a luciferase reporter gene. The cytotoxicity of the Tox21 compound library against the GH3.TRE-Luc cell line was tested in parallel by measuring the cell viability using CellTiter-Fluor assay (Promega, Madison, WI) in the same wells.
Tox21 Assay Protocol Summary:
GH3.TRE-Luc cells were dispensed at 1500 cells/4 uL/well into 1536-well white solid bottom plates using a Multidrop Combi dispenser (Thermo Fisher Scientific Inc., Waltham, MA). After the assay plates were incubated at 37 C for 4 hours, 23 nL of library compound or DMSO controls was transferred to the assay plates by a pintool station (Kalypsys, San Diego, CA), followed by addition of 1 ul of T3 (1 nM, final concentration in the wells) to stimulate TR transactivation. The assay plates were incubated at 37 C for 23.5 h, and then 1 uL of CellTiter-Fluor reagent (Promega, Madision, WI) of measuring cytotoxicity was added to each well using a Bioraptr Flying Reagent Dispenser (FRD) workstation (Beckman Coulter, Indianapolis, IN, USA). The plates were incubated at 37C and 5% CO2 for additional 30 min, and fluorescence intensity was measured by a ViewLux plate reader (PerkinElmer, Shelton, CT).

Row | SMILES | Potency | activity change, negative = cytotoxic
1 | CCCCCCCCCCCCCC(=O)OCC | inactive | 
2 | CC(C)(C)C(=O)CC(=O)C(C)(C)C | inactive | 
3 | CCCCCC(CC)OC(=O)CCCOc1ccc(Cl)cc1Cl (stereo not given) | inactive | 
4 | CCCC(=O)C(CC)Sc1ccoc1C (stereo not given) | inactive | 
5 | C=CCN1CCc2nc(N)sc2CC1 | inactive | 
6 | CCc1ccc(CC)cc1 | inactive | 
7 | CCCCCCCCOCCC#N | inactive | 
8 | C=CCN(CC=C)CC=C | inactive | 
9 | CC(=O)c1ccc2ccc3ccccc3c2c1 | inactive | 
10 | NNC(=O)CCCCC(=O)NN | inactive | 
11 | OCCC(F)(F)C(F)(F)C(F)(F)C(F)(F)C(F)(F)C(F)(F)F | inactive | 
12 | C=CCCCCCCCCCCCCCC | inactive | 
13 | C/C(=N\O)c1ccc(OCC(=O)N2CCCCC2)cc1 | inactive | 
14 | CC(C)(C)C(=O)CCc1ccc(Cl)cc1 | inactive | 
15 | CCc1ncc(C)[nH]1 | inactive | 
16 | N#CC1(N)CCCCC1 | inactive | 
17 | CC/C=C/CCCCCCCCCCOC(C)=O | inactive | 
18 | Cc1ccc(O)c(C(=O)c2ccccc2)c1 | inactive | 
19 | CC(C)(O)CCCC1=CCC(C=O)CC1 (stereo not given) | inactive | 
20 | NNC(=O)OCc1ccccc1 | inactive | 

Row | SMILES | Potency | activity change, negative = cytotoxic
21 | Cc1ccc(N)nc1 | inactive | 
22 | CC(C)(C)OC=O | inactive | 
23 | C[C@@H](CN1CC(=O)NC(=O)C1)N1CC(=O)NC(=O)C1 | inactive | 
24 | CCN1CCN(C(=O)N[C@@H](C(=O)N[C@@H]2C(=O)N3C(C(=O)O)=C(CSc4nnnn4C)CS[C@H]23)c2ccc(O)cc2)C(=O)C1=O | inactive | 
25 | CC/C=C\CCOC(=O)c1ccccc1 | inactive | 
26 | Cc1ccc(S(=O)(=O)NC(=O)NN2CC3CCCC3C2)cc1 (stereo not given) | inactive | 
27 | CN(C)CCc1c[nH]c2ccc(C[C@H]3COC(=O)N3)cc12 | inactive | 
28 | O=S(=O)(O)c1cc(I)c(O)c2ncccc12 | inactive | 
29 | Nc1cc(S(=O)(=O)O)ccc1O | inactive | 
30 | Cc1cc(C)c(C)c(C)c1 | inactive | 
31 | O=C(CCBr)N1CCN(C(=O)CCBr)CC1 | inactive | 
32 | c1cc2ccc3ccc4ccc5cccc6c(c1)c2c3c4c56 |  | 20.6% [at 3.79 µM]
33 | O=P(O)(O)C(O)(Cc1cccnc1)P(=O)(O)O | inactive | 
34 | NCC1CCC(C(=O)Oc2ccc(CCC(=O)O)cc2)CC1 (stereo not given) | inactive | 
35 | C[n+]1ccccc1/C=N/O | inactive | 
36 | C=CC(C)(CCC=C(C)C)OC(=O)C(C)C (stereo not given) | inactive | 
37 | Cc1cc(C)c(N)c(Cl)c1 | inactive | 
38 | CCCCCCCCCCCCCCCCN(C)C |  | 0.507% [at 8.44 µM]
39 | CCCCN=C(N)N=C(N)N | inactive | 
40 | NS(=O)(=O)c1cc2c(cc1C(F)(F)F)NCNS2(=O)=O | inactive | 

From PubChem BioAssay (Tox21)
